The list is not random: actives were taken first. Their share in the collection is about 22%.
Pf growth 96h: P. falciparum growth inhibition at 96 hour, primary screen for plastid delayed-death inhibitors. P. falciparum luciferase reporter growth, 96 h. Potency, µM (series often up to 28.7 µM), for inactives: at the highest dose activity change, negative = inhibition, most hits filed as inhibitors. actives 6.9% (n = 320,000). AID 504834; note: potency is the fitted concentration of half-maximal effect; % is set by controls: 0 for no effect and ±100 for the full control effect
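Readout is luminescence from an integrated firefly luciferase in P. falciparum. Red cells, 2% hematocrit and 0.05% parasitemia final, were cultured with compound through two parasite generations (96 hours) at 37 C, 5% CO2.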
CHX counter: counter-screen hit for Shiga toxin inhibitors, cycloheximide | cell reporter, cycloheximide protein synthesis inhibition counterscreen | max response, % | actives 12% (n = 300,000) | AID 2314; in the data active = max response mostly above about 13%, no sharp cut-off; inactive = mostly below about 14%; note: read at 38.3 µM for the half of the compounds with a filed dose; 0% is about no effect
LmPK inh: LmPK (Leishmania mexicana) enzyme inhibition; Potency, µM (doses to about 57.5 µM), without a hit: at the highest dose activity change, negative = inhibition, actives largely listed as inhibitors; Q27686; actives 0.37% (n = 290,000); purified LmPK, Kinase-Glo ATP luminescence, 1 h; note: potency is the fitted concentration of half-maximal effect; % is set by controls: 0 for no effect and ±100 for the full control effect
Target sequence (Q27686 whole entry, looked up): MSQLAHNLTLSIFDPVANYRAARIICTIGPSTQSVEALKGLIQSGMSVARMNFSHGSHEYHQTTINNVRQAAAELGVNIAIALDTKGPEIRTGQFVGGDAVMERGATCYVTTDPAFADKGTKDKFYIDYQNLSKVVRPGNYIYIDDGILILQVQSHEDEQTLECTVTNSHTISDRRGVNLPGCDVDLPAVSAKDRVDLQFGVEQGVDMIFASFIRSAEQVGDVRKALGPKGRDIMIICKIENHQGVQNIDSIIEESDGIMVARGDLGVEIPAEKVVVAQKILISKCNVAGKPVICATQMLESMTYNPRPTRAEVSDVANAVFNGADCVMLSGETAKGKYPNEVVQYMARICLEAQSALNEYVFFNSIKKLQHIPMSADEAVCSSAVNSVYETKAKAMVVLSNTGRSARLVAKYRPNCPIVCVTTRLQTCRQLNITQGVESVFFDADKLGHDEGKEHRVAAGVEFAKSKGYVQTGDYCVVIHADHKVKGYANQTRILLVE
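ATP generated from ADP (0.1 mM) and PEP (0.5 mM) by 0.1 nM LmPK over 1 h at room temperature (pH 7.2 imidazole buffer) was detected by coupled luciferase luminescence. Values were normalized to uninhibited and no-enzyme wells.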
Pf growth 48h: inhibits P. falciparum growth in the first generation, 48 h; Potency, µM (doses to about 28.7 µM), for inactives: at the top dose activity change, negative = inhibition, most hits filed as inhibitors; AID 504832; P. falciparum luciferase growth in erythrocytes, 48 h; actives 5.9% (n = 310,000); note: potency is the fitted concentration of half-maximal effect; % is set by controls: 0 for no effect and ±100 for the full control effect
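Here the parasites carry a stable luciferase gene and grow inside erythrocytes in Albumax-based RPMI medium with compound for one erythrocytic cycle. Activity is scored as loss of luminescent signal.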
Shiga toxin inh: inhibitors of Shiga toxin in Vero cells; inhibition, % at 38.7 µM; actives 9.2% (n = 290,000); Vero cells, Shiga toxin protein synthesis inhibition reporter; in the data active = inhibition mostly above about 28%, no sharp cut-off; inactive = mostly below about 43%; note: 0% is about no effect
* hit, by the source's call; ? = inconclusive; · = no result given. Unless noted, calls come from the whole dose curve; as a rule, active = well fitted inhibition curve with a large enough effect; inconclusive = small, poorly fitted or top-dose-only effect, or another doubt; inactive = no such curve, though single readings can be large or run the other way.

SMILES	Pf growth 96h	CHX counter	LmPK inh	Pf growth 48h	Shiga toxin inh
CCN(CC)Cc1nc2c(c(=O)[nH]1)C1(CCCC1)Cc1ccccc1-2	12µM*	-1	5%	?	26
O=C(CCC(=O)c1ccc[nH]1)c1ccc(Cl)cc1	184%	46*	-1%	202%	100*
COC(=O)c1cc(C(=O)OC)cc(-n2c(C)cc(C(=O)CC#N)c2C)c1	·	-2	3%	10µM*	-1
O=C(COc1ccc([N+](=O)[O-])cc1)NNC(=O)Nc1cccc(F)c1	3%	3	-8%	-28%	14
CCOc1cccc(C(=O)Nc2nc(-c3ccc(S(=O)(=O)N4CCOCC4)cc3)cs2)c1	·	3	1%	5.2µM*	-9
Cc1cccc(C=Nc2ccc3c(c2)oc2ccccc23)c1O	-30%	62*	-9%	51%	98*
CCOc1cc(N2CCOCC2)c(OCC)cc1NC(=O)COC(=O)CCn1c(C)csc1=O	3%	·	·	-10%	·
CCOC(=O)C1CCN(C(=O)COc2ccc(S(=O)(=O)N3CCCC3)cc2C)CC1	3.3µM*	-1	1%	-21%	-11
CC(C)(C)c1ccc(OCC(=O)O)cc1	25%	-3	1%	?	-17
O=C(CSc1nc2c(c(=O)n1-c1ccc(Br)cc1)SCC2)Nc1nccs1	-18%	-2	3%	?	-12
O=C(Nc1ccccc1C(=O)Nc1ccc2c(c1)OCO2)c1cccs1	84%	17*	3%	·	43
CNC(=O)N/N=C(\N)c1ccccn1	68%	19*	-4%	58%	37
COc1ccccc1CNC(=O)CCC(=O)n1ncc2cc(C)ccc21	2.6µM*	6	-2%	8%	2
COc1ccccc1CCc1nnc(CCC(=O)NCC[C@@H]2C[C@@H]3C=C[C@H]2C3)o1	2%	13*	3%	3%	24
COc1ccc(NC(=O)CSCC(=O)Nc2cc(Cl)ccc2N2CCCC2)cc1	4%	3	2%	-21%	-2
Cc1ccccc1-c1noc(N)c1C#N	?	3	4%	?	-2
O=C(O)c1cccc(-n2c(O)c(C=C3N=c4ccccc4=N3)sc2=S)c1	?	-2	2%	12µM*	18
COc1ccc(CCNc2nc(-c3cccnc3)cs2)cc1OC	30%	-1	1%	?	-10
COc1ccc(OC)c(-n2c(-c3cnccn3)n[nH]c2=S)c1	?	-2	?	·	-4
COc1cccc(N=Nc2ccc3ccccc3c2O)c1	-25%	40*	-6%	-74%	58*
Cc1ccccc1NC(=O)c1ccc2snnc2c1	66%	8	2%	31%	3
COc1cccc(-c2sc3ccc(OC)cc3c2C#CCCO)c1	?	·	·	-10%	·
COc1ccccc1NC(=S)NC1CC2CCC1C2 (centres undefined)	?	9	4%	-12%	40
CCCCCCCn1c2c(c(=N)c3ccccc31)CCC2	21%	-1	3%	0.93µM*	1
COc1ccc(CN(C)CC2CCCN(CCc3ccccc3C)C2)cc1O (centres undefined)	?	-3	4%	5.9µM*	11
SMILES	Pf growth 96h	CHX counter	LmPK inh	Pf growth 48h	Shiga toxin inh
S=c1[nH]c2ccccc2n1CCOc1ccccc1	?	21*	-2%	?	·
O=S(=O)(Nc1ccccn1)c1ccc(Cl)c2ccccc12	88%	8	-3%	25%	26
C=CCc1c(C)[nH]c2c(OC)cccc2c1=S	15%	-3	2µM*	?	-6
CCOC(=O)C(C)On1c(-n2nc(C)cc2C)nc2ccccc2c1=O (centres undefined)	?	8	2%	-22%	3
Cc1nc2ccc(NC(=O)COc3ccccc3F)cc2s1	100%	31*	0%	97%	72*
O=C(OCc1nnc(-c2ccc(Cl)cc2)o1)c1ccc(O)cc1	27%	19*	4%	-2%	28*
c1ccc2[nH]c(-c3ccncc3)nc2c1	?	19*	-23%	26%	68*
O=C(Cc1ccsc1-c1ccccc1)NO	15%	-4	-11%	13µM*	18
O=c1cc(/N=C/c2coc3c(ccc4ccccc43)c2=O)[nH]c(=S)[nH]1	0%	-2	1%	0%	6

From PubChem BioAssay
